In PubChem BioAssay (NCATS):

Target: Lysosomal acid glucosylceramidase (Homo sapiens) (UniProt P04062)
Assay: Glucocerebrosidase-p2 (AID 348)
Conditions: purified GBA, blue fluorogenic substrate, 40 min; in the data active = potency below about 10 µM; inactive = the rest
Outline: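 Normal human glucocerebrosidase (0.2 nM) with blue fluorogenic substrate (80 uM final) in citrate/phosphate pH 5.9 with 10mM sodium taurocholate, 0.01% tween-20; 40 min RT, NaOH/glycine stop; fluorescence Ex 365/Em 440; AC50 from a titration from 0.6 nM upwards.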
Potency is the fitted concentration of half-maximal effect.

Lysosomal acid glucosylceramidase (Homo sapiens), sequence (P04062 whole entry, looked up): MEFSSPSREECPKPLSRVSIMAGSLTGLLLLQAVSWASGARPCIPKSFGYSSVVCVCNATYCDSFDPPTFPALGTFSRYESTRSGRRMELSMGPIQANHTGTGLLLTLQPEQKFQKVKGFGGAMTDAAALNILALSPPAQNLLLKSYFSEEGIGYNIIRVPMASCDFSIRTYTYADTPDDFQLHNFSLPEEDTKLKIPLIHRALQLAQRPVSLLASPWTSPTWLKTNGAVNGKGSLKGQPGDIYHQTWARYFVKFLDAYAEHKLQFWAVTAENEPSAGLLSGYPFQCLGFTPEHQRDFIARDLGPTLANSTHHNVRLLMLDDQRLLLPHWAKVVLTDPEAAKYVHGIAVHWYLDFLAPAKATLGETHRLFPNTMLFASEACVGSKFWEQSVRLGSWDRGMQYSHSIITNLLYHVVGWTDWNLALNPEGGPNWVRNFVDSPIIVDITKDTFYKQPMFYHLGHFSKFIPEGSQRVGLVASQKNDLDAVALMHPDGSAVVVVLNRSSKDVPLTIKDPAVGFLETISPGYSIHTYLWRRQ

Potency, inactive:
COc1ccc(C(=O)N2CCC3(CC2)CCN(c2ccncc2)CC3)cc1 > 11.4 µM, CC(C)CN1CC2(CCN(C(=O)c3csnn3)CC2)C1 > 11.4 µM, Cn1cccc1C(=O)N1CCC2(CCCN(C(=O)Nc3cccc(F)c3)C2)CC1 > 11.4 µM, Cc1cnc(CNc2ncncc2-c2ccccc2CN(C)C)cn1 > 11.4 µM, COc1ccccc1CNc1ncncc1-c1ccccc1C > 11.4 µM, CS(=O)(=O)N1CCC2(CC1)CN(c1ccccc1)C2 > 11.4 µM, O=C(c1cnccn1)N1CCC2(CC1)CCN(c1ccncc1)CC2 > 11.4 µM, CCNc1ncc2ncc(=O)n(C[C@H]3CCCO3)c2n1 > 11.4 µM, O=C(c1cnccn1)N1CCC2(CCCN(Cc3ccccc3)C2)CC1 > 11.4 µM, COc1ccccc1CN1CCC2(CC1)CCN(C(=O)c1ccco1)CC2 > 11.4 µM, CN(C)C(=O)c1ccc(-c2nc(NCc3ccccc3)c3ccccc3n2)cc1 > 11.4 µM, O=C(c1cccc(F)c1)N1CCC2(CCCN(c3ccccn3)C2)CC1 > 11.4 µM, CC(C)CN1CCCC2(CCN(C(=O)c3cnccn3)CC2)C1 > 11.4 µM, CN1CCC2(CC1)CCN(C(=O)c1cccc(F)c1)CC2 > 11.4 µM, CC(C)CN1CC2(CCN(S(=O)(=O)c3ccccc3)CC2)C1 > 11.4 µM, CN(C)C(=O)c1ccc(-c2nc(NCc3cccs3)c3ccccc3n2)cc1 > 11.4 µM
